# Source: PubChem BioAssay (NCI)
# The panel holds about 83,000 compounds, 20% with a hit somewhere; the sample as a whole holds those more often.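 Cell lines were cultured in 96-well plates, exposed to a single compound concentration, and assessed for percent growth 48 hours later.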 The source made the active and inactive calls. Rule for the calls: active = growth percent below 10; inactive = the rest.
# Test system: NCI-H322M lung
# Assay: NCI-60 one-dose screen, 48 h (100 = growth as untreated, 0 = no growth, -100 = all killed)
# Settings: 10 µM unless noted
row,SMILES,growth
1,COc1ccccc1N1CCN(CCCOc2ccc(C(=O)/C=C3/C(=O)Nc4ccccc43)cc2)CC1,88.7% (inactive)
2,CCC[S@](=O)c1ccc2nc(NC(=O)OC)[nH]c2c1,98.6% (inactive)
3,FC(F)(F)c1ccc2c(Nc3cccc(C4CC(c5ccccc5)=NN4c4ccc(Cl)cc4)c3)ccnc2c1 (centres undefined),68.7% (inactive)
4,COc1cc(NC(=O)c2cc(O)c(C/C=C(\C)CCC=C(C)C)c(O)c2)cc2c1O[C@]1(C)CC[C@@H](O)C(C)(C)[C@H]1C2,41.5% (inactive)
5,CCOC(=O)c1c(C)nc2c(c1N)/C(=C/c1cccs1)C(=O)N2Cc1ccccc1,91.9% (inactive)
6,CS(=O)(=O)O[C@@H]1C(=O)N(c2cc3c4ccccc4ccc3c3ccccc23)[C@H]1c1ccc(F)cn1,67% (inactive)
7,Cc1cccc(NC(=O)c2sc3nc4c(cc3c2N)CN(Cc2ccccc2)CC4)c1C,40.4% (inactive)
8,C#Cc1ccccc1NC(=O)c1sc2nc3c(cc2c1N)CCCCC3,101% (inactive)
9,C=CCn1c(SCC(=O)Nc2ccc(C(=O)/C=C/c3ccc(Cl)cc3)cc2)nnc1-c1cc(OC)c(OC)c(OC)c1,101% (inactive)
10,Oc1ccccc1-c1nc2c3ccccc3c3ccccc3c2o1,92.4% (inactive)
11,COc1ccc(-c2cc(-c3nnc(SCC(=O)Nc4ccc(/C(C)=N\O)cc4)o3)c3ccccc3n2)cc1,113% (inactive)
12,NC(N)=NC(N)=Nc1cc2ccccc2c2ccccc12,53.3% (inactive)
13,O=C1Nc2ccc(Cl)cc2/C1=N/c1nc(-c2ccc(Cl)cc2)cs1,48.9% (inactive)
14,c1ccc(Sc2ncccn2)nc1,111% (inactive)
15,COc1cc2c(Nc3ccc(NC(=O)Nc4ccc(Cl)c(C(F)(F)F)c4)c(Cl)c3)ncnc2cc1OCCCN1CCN(C)CC1,11.3% (inactive)
16,CC(C)C1=C[C@@]23CC[C@H]4[C@](C)(COCCC#N)CCC[C@]4(C)[C@H]2C[C@@H]1[C@@H]1[C@H]3[C@@H](OCCC#N)CC[C@@H]1OCCC#N,86.1% (inactive)
17,COc1cc2nc3c(=O)n(CCN(C)C)cnn3c(=O)c2cc1OC,95.2% (inactive)
18,Cc1nccc2c3ccc(OCc4cn(-c5ccc(Br)cc5)nn4)cc3n(CC(C)C)c12,90.6% (inactive)
19,CC(C)(C)c1nc2c(s1)c1nc(N)ncc1c1ccc(NS(=O)(=O)c3c(F)cccc3F)c(F)c12,60.4% (inactive)

row,SMILES,growth
1,Cc1c(Cl)cccc1NC(=O)c1sc2nc3c(cc2c1N)CCCCCC3,45.6% (inactive)
2,COc1ccc(-c2[nH]c3ccccc3c2C=C(C#N)C#N)cc1,52.1% (inactive)
3,COc1ccc(-c2nnc(N3CCN(C(=O)CN4CCN(c5ccccc5)CC4)CC3)nc2-c2ccc(OC)cc2)cc1,77.3% (inactive)
4,Sc1cccc2cccnc12,36.3% (inactive)
5,COc1ccc2nc(-c3ccc(Cl)cc3)cc(-c3nnc(SC/C(=N/O)c4ccccc4)o3)c2c1,67.9% (inactive)
6,C=C(C)[C@@H]1CC[C@]2(C(=O)NCCCO)CC[C@]3(C)[C@H](CC[C@@H]4[C@@]5(C)CCCNC(C)(C)[C@@H]5CC[C@]43C)[C@@H]12,78.6% (inactive)
7,C=C1C(=O)O[C@H]2[C@H]1CC/C(COC(=O)NCC(=O)Nc1ccc(OC)c(C(N)=O)c1O)=C\CC[C@@]1(C)O[C@@H]21,92.2% (inactive)
8,COc1ccc2nc3c(n2c1)C(=O)C(=O)c1ccccc1-3,-60.9% (active)
9,COc1ccc(C(C)c2cc(OC)c(OC)c(OC)c2)cc1 (centres undefined),44.6% (inactive)
10,COc1cc(NCC(=O)Nc2cc(Nc3cccc(C(F)(F)F)c3)ncn2)c(Cl)c(OC)c1Cl,101% (inactive)
11,O=C1Nc2ccccc2C12C=C(c1ccccc1)Nc1c2c(-c2ccccc2)nn1-c1ccccc1 (centres undefined),82.7% (inactive)
12,CN(C)C1=NCCN1,105% (inactive)
13,COc1cc(N=Nc2cc(S(=O)(=O)O)cc3cc(S(=O)(=O)O)cc(O)c23)c(C)cc1N=Nc1c(S(=O)(=O)O)cc2cc(Nc3ccccc3)ccc2c1O,93.7% (inactive)
14,O=C1NN(c2ccccc2)C(c2ccc(Cl)cc2)N2CCC[C@H]12 (some centres undefined),94.1% (inactive)
15,COc1cc(C(=O)Nc2cc(O)c(C/C=C(\C)CCC=C(C)C)c(O)c2)cc2c1O[C@]1(C)CC[C@@H](O)C(C)(C)[C@H]1C2,48.2% (inactive)
16,COC(=O)CCc1cc(O)c2c(c1)[C@@H](C(=O)OC)[C@H](c1ccc(O)c(O)c1)O2,98.3% (inactive)
17,Cc1nc2sc(C(=O)Nc3ccccc3Cl)c(N)c2cc1C(C)O (centres undefined),91.1% (inactive)
18,NS(=O)(=O)c1ccc(C2C3=C(CCCC3=O)OC3=C2C(=O)c2ccccc2C3=O)cc1 (centres undefined),6.58% (active)

# Test system: HOP-62 NSCLC
# Assay: as above
# Settings: 10 µM unless noted
row,SMILES,growth
1,COc1ccccc1N1CCN(CCCOc2ccc(C(=O)/C=C3/C(=O)Nc4ccccc43)cc2)CC1,38.2% (inactive)
2,CCC[S@](=O)c1ccc2nc(NC(=O)OC)[nH]c2c1,84.6% (inactive)
3,FC(F)(F)c1ccc2c(Nc3cccc(C4CC(c5ccccc5)=NN4c4ccc(Cl)cc4)c3)ccnc2c1 (centres undefined),60.2% (inactive)
4,COc1cc(NC(=O)c2cc(O)c(C/C=C(\C)CCC=C(C)C)c(O)c2)cc2c1O[C@]1(C)CC[C@@H](O)C(C)(C)[C@H]1C2,12.1% (inactive)
5,CCOC(=O)c1c(C)nc2c(c1N)/C(=C/c1cccs1)C(=O)N2Cc1ccccc1,68.8% (inactive)
6,CS(=O)(=O)O[C@@H]1C(=O)N(c2cc3c4ccccc4ccc3c3ccccc23)[C@H]1c1ccc(F)cn1,35.2% (inactive)
7,Cc1cccc(NC(=O)c2sc3nc4c(cc3c2N)CN(Cc2ccccc2)CC4)c1C,32.3% (inactive)
8,C#Cc1ccccc1NC(=O)c1sc2nc3c(cc2c1N)CCCCC3,99.5% (inactive)
9,C=CCn1c(SCC(=O)Nc2ccc(C(=O)/C=C/c3ccc(Cl)cc3)cc2)nnc1-c1cc(OC)c(OC)c(OC)c1,98.3% (inactive)
10,Oc1ccccc1-c1nc2c3ccccc3c3ccccc3c2o1,101% (inactive)
11,COc1ccc(-c2cc(-c3nnc(SCC(=O)Nc4ccc(/C(C)=N\O)cc4)o3)c3ccccc3n2)cc1,99.3% (inactive)
12,NC(N)=NC(N)=Nc1cc2ccccc2c2ccccc12,38.3% (inactive)
13,O=C1Nc2ccc(Cl)cc2/C1=N/c1nc(-c2ccc(Cl)cc2)cs1,-5.13% (active)
14,c1ccc(Sc2ncccn2)nc1,100% (inactive)
15,COc1cc2c(Nc3ccc(NC(=O)Nc4ccc(Cl)c(C(F)(F)F)c4)c(Cl)c3)ncnc2cc1OCCCN1CCN(C)CC1,-15% (active)
16,CC(C)C1=C[C@@]23CC[C@H]4[C@](C)(COCCC#N)CCC[C@]4(C)[C@H]2C[C@@H]1[C@@H]1[C@H]3[C@@H](OCCC#N)CC[C@@H]1OCCC#N,65% (inactive)
17,COc1cc2nc3c(=O)n(CCN(C)C)cnn3c(=O)c2cc1OC,101% (inactive)
18,Cc1nccc2c3ccc(OCc4cn(-c5ccc(Br)cc5)nn4)cc3n(CC(C)C)c12,65.8% (inactive)
19,CC(C)(C)c1nc2c(s1)c1nc(N)ncc1c1ccc(NS(=O)(=O)c3c(F)cccc3F)c(F)c12,84.1% (inactive)

row,SMILES,growth
1,Cc1c(Cl)cccc1NC(=O)c1sc2nc3c(cc2c1N)CCCCCC3,30.6% (inactive)
2,COc1ccc(-c2[nH]c3ccccc3c2C=C(C#N)C#N)cc1,32.2% (inactive)
3,COc1ccc(-c2nnc(N3CCN(C(=O)CN4CCN(c5ccccc5)CC4)CC3)nc2-c2ccc(OC)cc2)cc1,58.9% (inactive)
4,Sc1cccc2cccnc12,36.7% (inactive)
5,COc1ccc2nc(-c3ccc(Cl)cc3)cc(-c3nnc(SC/C(=N/O)c4ccccc4)o3)c2c1,59.4% (inactive)
6,C=C(C)[C@@H]1CC[C@]2(C(=O)NCCCO)CC[C@]3(C)[C@H](CC[C@@H]4[C@@]5(C)CCCNC(C)(C)[C@@H]5CC[C@]43C)[C@@H]12,89.9% (inactive)
7,C=C1C(=O)O[C@H]2[C@H]1CC/C(COC(=O)NCC(=O)Nc1ccc(OC)c(C(N)=O)c1O)=C\CC[C@@]1(C)O[C@@H]21,85.4% (inactive)
8,COc1ccc2nc3c(n2c1)C(=O)C(=O)c1ccccc1-3,-72.9% (active)
9,COc1ccc(C(C)c2cc(OC)c(OC)c(OC)c2)cc1 (centres undefined),35.4% (inactive)
10,COc1cc(NCC(=O)Nc2cc(Nc3cccc(C(F)(F)F)c3)ncn2)c(Cl)c(OC)c1Cl,87.6% (inactive)
11,O=C1Nc2ccccc2C12C=C(c1ccccc1)Nc1c2c(-c2ccccc2)nn1-c1ccccc1 (centres undefined),81.4% (inactive)
12,CN(C)C1=NCCN1,107% (inactive)
13,COc1cc(N=Nc2cc(S(=O)(=O)O)cc3cc(S(=O)(=O)O)cc(O)c23)c(C)cc1N=Nc1c(S(=O)(=O)O)cc2cc(Nc3ccccc3)ccc2c1O,102% (inactive)
14,O=C1NN(c2ccccc2)C(c2ccc(Cl)cc2)N2CCC[C@H]12 (some centres undefined),98.8% (inactive)
15,COc1cc(C(=O)Nc2cc(O)c(C/C=C(\C)CCC=C(C)C)c(O)c2)cc2c1O[C@]1(C)CC[C@@H](O)C(C)(C)[C@H]1C2,8.47% (active)
16,COC(=O)CCc1cc(O)c2c(c1)[C@@H](C(=O)OC)[C@H](c1ccc(O)c(O)c1)O2,54.3% (inactive)
17,Cc1nc2sc(C(=O)Nc3ccccc3Cl)c(N)c2cc1C(C)O (centres undefined),75.8% (inactive)
18,NS(=O)(=O)c1ccc(C2C3=C(CCCC3=O)OC3=C2C(=O)c2ccccc2C3=O)cc1 (centres undefined),-89.8% (active)
